Laboratory results reported in PubChem BioAssay AID1030 (National Center for Advancing Translational Sciences (NCATS), 2008).
The whole screen tested about 220,000 compounds, of which about 16,000 (7.3%) were called active. A call without a number means that no potency is given here. Not shown: some 25% with an inconclusive outcome. Calls follow the shape of the dose curve; as a rule, active = well fitted inhibition curve with a large enough effect (not every such curve was filed as active); inconclusive = small, poorly fitted or top-dose-only effect, or another doubt; inactive = no such curve, though single readings can be large or run the other way. For the sample, actives were picked, then their nearest neighbours and some compounds at random.

Target: Aldehyde dehydrogenase 1A1 (Homo sapiens) (UniProt P00352)
Sequence (P00352 whole entry, looked up): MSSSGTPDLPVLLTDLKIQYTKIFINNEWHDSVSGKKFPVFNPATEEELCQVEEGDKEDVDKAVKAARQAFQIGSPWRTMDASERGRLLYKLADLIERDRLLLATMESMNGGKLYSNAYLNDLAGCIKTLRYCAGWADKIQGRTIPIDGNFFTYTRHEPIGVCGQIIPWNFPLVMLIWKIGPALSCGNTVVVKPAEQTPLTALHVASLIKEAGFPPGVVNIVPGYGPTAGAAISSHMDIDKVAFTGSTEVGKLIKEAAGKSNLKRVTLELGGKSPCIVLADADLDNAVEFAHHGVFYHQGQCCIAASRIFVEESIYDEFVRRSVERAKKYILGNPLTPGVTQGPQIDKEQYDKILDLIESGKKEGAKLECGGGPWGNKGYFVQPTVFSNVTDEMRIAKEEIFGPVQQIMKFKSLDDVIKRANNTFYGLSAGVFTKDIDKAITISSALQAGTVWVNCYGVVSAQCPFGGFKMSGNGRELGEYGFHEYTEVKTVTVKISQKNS
Assay: qHTS Assay for Inhibitors of Aldehyde Dehydrogenase 1 (ALDH1A1)
Details: Purified ALDH1A1, NADH fluorescence, propionaldehyde substrate; series mostly up to 75.3 µM
Potency is read from the fitted curve at half-maximal effect.

SMILES	Potency
Cc1c(CCOC(=O)c2cc([N+](=O)[O-])ccc2Cl)sc[n+]1CCCCS(=O)(=O)[O-]	inactive
O=C(Cc1c(F)cccc1Cl)Nc1ccc(-n2cnnn2)cc1	inactive
COc1ccc(CCN2C(=O)C3CC=C(C)CC3C2=O)cc1OC (stereo not drawn)	17.8 µM (active)
COC(=O)COc1ccc(S(=O)(=O)N2CCOCC2)cc1	inactive
c1ccc(CCn2nnnc2CN2CCN(C3CCCC3)CC2)cc1	inactive
Cc1ccc(CN2CCC(N3CCC(C(=O)NCC4CCCO4)CC3)CC2)o1 (stereo not drawn)	inactive
Cc1ccc(-c2cc(=O)c3ccc(F)cc3[nH]2)cc1	inactive
O=C(Nc1ccc(F)cc1)N1CCN(c2ccc(F)cc2)CC1	inactive
CCOC(=O)C1CCCN(C(=O)c2cccc(S(=O)(=O)N3CCOCC3)c2)C1 (stereo not drawn)	inactive
O=C(CN1CCN(Cc2ccc(F)cc2Cl)C1=O)NCc1cccs1	inactive
O=C(Nc1cc(S(=O)(=O)N2CCOCC2)ccc1Cl)c1cc(=O)c2ccccc2o1	inactive
Cc1ccsc1/C=C1\SC(N2CCOCC2)=NC1=O	14.1 µM (active)
CCOC(=O)/C(C#N)=C/c1ccc(N2CCN(Cc3ccccc3)CC2)cc1	inactive
COc1ccc(CCn2ccc(O)c(Cc3ccc(Cl)cc3Cl)c2=O)cc1OC	inactive
CCOC(=O)c1ccc(N2C(=O)CC(N3CCC(C(=O)OCC)CC3)C2=O)cc1 (stereo not drawn)	12.6 µM (active)
CC(NC(=S)Nc1ccc(OC(F)F)cc1)c1ccc(F)cc1 (stereo not drawn)	inactive
Cn1nc(C(C)(C)C)c(NC(=O)c2sccc2Cl)c1C(C)(C)C	inactive
COc1ccc(CCNC(=O)Cn2c(=O)n(CC3CCCO3)c(=O)c3ccccc32)cc1OC (stereo not drawn)	inactive
CCC(=O)N1CCC(C(N)=O)(N2CCCCC2)CC1	inactive
N#Cc1c(/N=C/N2CCCC2)oc(-c2ccccc2)c1-c1ccccc1	7.94 µM (active)
Cn1c(=O)n(CCc2ccccc2)c(=O)c2c1nc1n2CCCN1c1ccccc1	8.91 µM (active)
CC(=O)c1c(C)[nH]c(C(=O)NCc2ccc(C)cc2)c1C	inactive
C/C=C/c1ccc(OCC(O)CN2CCCCCCC2)c(OC)c1 (stereo not drawn)	inactive
CCOC(=O)CN/C=C(\C#N)c1ccc(F)cc1	inactive
O=C(NCCc1c[nH]c2ccccc12)c1cc2ccccc2oc1=O	inactive
COc1ccc(Nc2ncc(F)c(N3CCOCC3)n2)cc1	inactive

SMILES	Potency
COc1cccc(CNC(=O)CCN2C(=S)NC(C)(C)CC2C)c1 (stereo not drawn)	inactive
CCOc1ccc(NS(=O)(=O)c2cc(C)c(C)cc2C)cc1	7.94 µM (active)
COc1cccc(NC(=O)c2nn(-c3ccc(OC)cc3OC)c(=O)c3ccccc23)c1	inactive
N/C(=N\OC(=O)c1ccc2c(c1)OCO2)c1ccc(Br)cc1	inactive
CCCCn1c(SCC(=O)NCCc2ccc(OC)c(OC)c2)nc2c1c(=O)n(C)c(=O)n2C	inactive
CCCCC(=O)Nc1nc(C)c(-c2csc(Nc3ccc(Cl)cc3)n2)s1	11.2 µM (active)
CC(C)n1c(CN2CCN(Cc3ccccc3)CC2)nc2ccccc21	inactive
CCOc1ccc(Br)cc1S(=O)(=O)Nc1ccc(C(=O)OC(C)C(=O)N(C)c2ccccc2)cc1 (stereo not drawn)	inactive
CCc1cc2cc(OC)ccc2nc1SCC(=O)Nc1cc(OC)c(OC)cc1C(=O)O	inactive
CCOc1ccc(C2c3[nH]c4ccccc4c3CCN2Cc2cn(CC)nc2C)cc1 (stereo not drawn)	inactive
Cc1ccc(-c2nnn(CC(=O)N(Cc3ccco3)C(C(=O)NC(C)(C)C)c3ccncc3)n2)o1 (stereo not drawn)	inactive
Cc1ccc2nc(-c3ccccn3)cc(C(=O)Nc3ccc4c(c3)OCO4)c2c1	inactive
c1csc(-c2nnc(COc3ccc4c(c3)OCO4)o2)c1	inactive
CCCCNc1nc2c(c(=O)n(C)c(=O)n2C)n1Cc1cccc(OC)c1	inactive
Cc1cc(C(=O)NNC(=O)c2cccc(S(=O)(=O)N3CCOCC3)c2)c2ccccc2n1	inactive
Cc1ccccc1NC(=O)NC1(C(=O)N2CCCC2)CCCCC1	inactive
COCCN(Cc1nc(-c2ccc(C(F)(F)F)cc2)no1)C(C)C	inactive
O=C(COC(=O)c1ccccc1)Nc1cccc(S(=O)(=O)N2CCOCC2)c1	inactive
Cc1ccc(OCc2n[nH]c(=S)n2-c2ccccc2)cc1	inactive
COc1cc(NS(=O)(=O)c2ccc(NC(=O)CN3C(=O)c4ccccc4C3=O)cc2)ncn1	inactive
Oc1cccc(C2c3[nH]c4ccccc4c3CCN2Cc2cnn(-c3ccccc3)c2)c1 (stereo not drawn)	inactive
Cc1cccc(-n2c(=O)c3c(C)c(C)sc3n(CC(N)=O)c2=O)c1	inactive
Cc1ccc(C2NC(=S)NC3=C2N2CCC3CC2)cc1 (stereo not drawn)	8.91 µM (active)
CCOCCc1c(O)nc(SCC(=O)NCc2ccco2)[nH]c1=O	inactive
O=C(COC(=O)[C@H](Cc1ccccc1)NC(=O)c1cccs1)Nc1cc(F)ccc1F	14.1 µM (active)
O=Cc1c(Cl)cccc1Cl	14.1 µM (active)

SMILES	Potency
S=C(Nc1ccc(Br)cc1Cl)NC1CCN(Cc2ccccc2)CC1	0.631 µM (active)
O=[N+]([O-])c1cccc(-c2nnc3c4ccccc4c4ccccc4n23)c1	inactive
COc1ccc(OCc2ccc(-c3nc4ccccc4c(=O)n3N)o2)cc1	inactive
Cn1c(CC2Sc3ccccc3NC2=O)nnc1SCC(=O)c1ccc(Cl)cc1 (stereo not drawn)	3.98 µM (active)
O=CN1CCN(C2CC(=O)N(c3ccc4c(c3)OCO4)C2=O)CC1 (stereo not drawn)	12.6 µM (active)
CN(C)N(C)C(=O)C(O)(c1ccccc1)c1ccccc1	inactive
O=C(CCc1nnc(CCCCc2ccccc2)o1)NC(c1cccnc1)C(F)(F)F (stereo not drawn)	inactive
COc1ccc(C(=O)COC(=O)c2nn(C)c(=O)c3ccccc23)c(OC)c1	inactive
OCCC1CN(Cc2cccc(O)c2)CCN1CCc1ccccc1 (stereo not drawn)	inactive
O=C(CSc1ncn[nH]1)Nc1nsc(-c2ccccc2)n1	inactive
Cn1c(=O)n(C)c2cc(NS(=O)(=O)c3ccc(F)cc3)ccc21	inactive
CCn1cc(C(=O)NCc2ccc3c(c2)OCO3)c2cc(OC)c(OC)cc2c1=O	inactive
CCCn1c(SCC(=O)Nc2c(C)cccc2C)nnc1C(C)C	inactive
CS(=O)(=O)c1ccc2nc(NC(=O)CN3CCCCCC3)sc2c1	inactive
CCOC(=O)CSc1nnc(-c2ccc([N+](=O)[O-])cc2)o1	inactive
COc1ccccc1NC(=O)CSc1nnc(Cn2nnc(-c3ccccc3)n2)n1-c1ccccc1	2.82 µM (active)
CS(=O)(=O)N(CC(=O)NC1CCCC1)Cc1ccc(F)cc1	inactive
Cc1ccc(S(=O)(=O)NCCSc2ccccc2)cc1[N+](=O)[O-]	7.08 µM (active)
CC(=O)Nc1ccc(OCC(=O)NCc2ccc(C)cc2)cc1	inactive
C=CCn1c(CC(=O)Nc2cccc(OC)c2)nnc1SCC(=O)NC1CCCCC1	inactive
COCCN(C(=O)CCC(=O)Nc1nccs1)C(C(=O)NC(C)(C)C)c1ccc(Cl)cc1 (stereo not drawn)	inactive
Cc1ccc(NN=Nc2nc3c([nH]2)c(=O)n(C)c(=O)n3C)cc1	7.94 µM (active)
O=P(O)(CN1CCCCCC1)C1Cc2ccccc2C1	inactive
CCNC(=S)NNC(=O)C1CCN(Cc2ccccc2)CC1	inactive
O=C(CCC(=O)NNc1nc2ccccc2c2nc(-c3ccccc3)nn12)NCCCN1CCCC1=O	inactive
Fc1ccc(NC(=S)N2CCc3[nH]c4ccccc4c3C2)cc1	inactive
